# The whole screen tested about 360,000 compounds, of which about 1,400 (0.39%) were called active. The entries come from a sample that favours actives as a whole. A number with no mark means an inactive call.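 How the source made its calls: active means activation above its plate's cutoff, the mean activation of sample wells plus 3 SD; inactive means the rest.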
# Biological target: Muscarinic acetylcholine receptor M4 (Homo sapiens) (UniProt P08173)
# Test: CHRM4 PAMs potentiating acetylcholine calcium signal – CHO-K1 cells, Fluo-8 calcium fluorescence, primary screen (AID 624126)
# Conditions: CHO-K1 hM4/Gqi5, Fluo-8 calcium fluorescence, ACh EC20; at 3 µM; hits give high values; 0% = ACh EC20, 100% = maximal ACh
# Sequence of Muscarinic acetylcholine receptor M4 (Homo sapiens) (P08173 whole entry, looked up): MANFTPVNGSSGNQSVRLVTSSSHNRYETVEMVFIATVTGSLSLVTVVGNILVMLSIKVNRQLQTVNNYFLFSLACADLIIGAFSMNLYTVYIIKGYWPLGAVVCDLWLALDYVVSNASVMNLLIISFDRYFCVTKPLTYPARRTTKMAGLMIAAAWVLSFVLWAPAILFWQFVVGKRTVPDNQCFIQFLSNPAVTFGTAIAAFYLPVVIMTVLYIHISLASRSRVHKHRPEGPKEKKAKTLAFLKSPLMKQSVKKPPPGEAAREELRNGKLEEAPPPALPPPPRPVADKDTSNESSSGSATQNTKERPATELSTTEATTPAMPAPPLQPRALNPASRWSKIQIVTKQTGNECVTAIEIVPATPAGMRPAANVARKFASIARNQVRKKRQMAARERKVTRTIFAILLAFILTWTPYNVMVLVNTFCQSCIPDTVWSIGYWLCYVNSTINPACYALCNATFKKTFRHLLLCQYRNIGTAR
row,Structure (SMILES),activation
1,O=C1CSc2ccc(S(=O)(=O)NCc3ccccc3)cc2N1,0.62%
2,COc1ccc(NC(=O)C(C)SCc2ccccc2)cc1 (stereo unspecified),0.44%
3,CC1COc2ccccc2N1C(=O)c1cccnc1Cl (stereo unspecified),-13.4%
4,CN(CC(=O)NCc1ccc2c(c1)OCO2)CC(=O)Nc1ccc(F)c(F)c1F,-5.56%
5,CCOC(=O)c1c(NC(=O)C2CC=CCC2C(=O)O)sc(C)c1CC (stereo unspecified),0.65%
6,COC(=O)c1ccc(CNC(=O)C2CCC(=O)N(Cc3ccccn3)C2)cc1 (stereo unspecified),13.8% (active)
7,O=C(NC1CCCCC1)C1CCCN(S(=O)(=O)c2ccc(Br)s2)C1 (stereo unspecified),-0.65%
8,COc1ccc(-c2oc3ncn(Cc4ccco4)c(=N)c3c2-c2ccc(OC)cc2)cc1,-6.61%
9,CCc1nnc(NS(=O)(=O)c2ccc(NC(=O)c3cccc(OC(F)(F)C(F)F)c3)cc2)s1,13.1% (active)
10,CCOC(=O)c1cnc2ccc(F)cc2c1Nc1ccc2c(c1)OCCO2,27.1% (active)
11,CN(CC(=O)NCCc1ccc(F)cc1)CC(=O)Nc1ccc(F)c(F)c1F,21.1% (active)
12,O=C(c1cnccn1)N1CCN(S(=O)(=O)c2cccc(Cl)c2)CC1,1.28%
13,O=C(Nc1ccccc1Cl)c1ccccc1S(=O)(=O)c1ccccc1[N+](=O)[O-],24.3% (active)
14,C=CCOc1ccc(/C=C/C(=O)OC(C)C(=O)Nc2ccc(NC(C)=O)cc2)cc1 (stereo unspecified),0.99%
15,Cc1cccc(C(C)C)c1NC(=O)COC(=O)C1CC(=O)N(Cc2ccccc2)C1 (stereo unspecified),1.78%
16,Cc1ccc(Cn2c(=N)c(S(=O)(=O)c3ccc(C)cc3)cc3c(=O)n4ccccc4nc32)cc1,3.3%
17,CCC(C)N(C(=O)CSc1ncnc2c1cnn2-c1ccccc1)C1CCS(=O)(=O)C1 (stereo unspecified),-4.86%
18,O=C1NC[C@@H](c2ccccc2)OC(=O)[C@H](Cc2ccc(F)cc2)CC/C=C/C[C@H]1CC(=O)N(CCO)Cc1ccccc1,-11.5%
19,CCN1C(=O)c2cccc3c(S(=O)(=O)Nc4ccccc4O)ccc1c23,17.5% (active)
20,CCC/C(C)=N\Nc1nc2c(c(=O)n(C)c(=O)n2C)n1C,-1.33%
21,Cc1ccc(S(=O)(=O)N2CCCCC2)cc1C(=O)N1CCN(CCO)CC1,7.4%
22,O=C(NCCNc1ccccc1[N+](=O)[O-])c1ccccc1F,-0.9%
23,COCCn1c(SCC(=O)Nc2ccc3c(c2)CCC3)nc2ccccc2c1=O,-0.72%
24,COc1ccc(NC(=O)CCn2ccnc2)c(OC)c1,-8.61%
25,Cc1ccn2cc(-c3nonc3C)cc2c1,3.14%
26,O=C1CN(C(=O)CN2C(=O)NC3(CCCCC3)C2=O)c2ccccc2N1,3.42%

# — PubChem BioAssay AID624126 (The Scripps Research Institute Molecular Screening Center, 2012)
